# From PubChem BioAssay (NCI)
# The panel holds about 79,000 compounds, 15% with a hit somewhere; the sample as a whole holds those more often. A number with no mark means an inactive call. Active and inactive are the calls of the source. Cut-off read from the data, not from the text of the source: active = growth inhibition above about 70%; inactive = the rest.
# How the values were obtained:
# [1] = NCI Yeast Anticancer Drug Screen. Data for the wt1 strain (AID 149);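 note: 0% = growth of vehicle-treated wt1 cultures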; conditions: S. cerevisiae wt1 strain (SPY 50644) growth inhibition, hits give high values
# Method in brief: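 wt1 yeast, compound-treated; % growth inhibition vs vehicle control.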
# [2] = NCI Yeast Anticancer Drug Screen. Data for the rad50EPP+ strain (AID 151);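 note: 0% = growth of vehicle-treated control cultures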; conditions: S. cerevisiae rad50 mutant strain, hits give high values
# Method in brief: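 Compounds were applied to the rad50EPP+ yeast strain, which bears a defined DNA repair alteration, and growth inhibition was determined relative to vehicle-treated cultures.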
# [3] = NCI Yeast Anticancer Drug Screen. Data for the mgt1 strain (AID 153); conditions: S. cerevisiae mgt1 mutant growth inhibition, hits give high values
# Method in brief: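 Strain: mgt1 yeast, one of a set carrying defined DNA damage repair or cell cycle control alterations. Compound-treated growth compared with vehicle.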
# [4] = NCI Yeast Anticancer Drug Screen. Data for the rad50 strain (AID 155);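 note: 0% = growth of vehicle-only cultures of the same strain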; conditions: S. cerevisiae rad50 strain growth inhibition, hits give high values
# Method in brief: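 Genetically altered yeast (DNA repair pathway); compound treatment; growth inhibition vs vehicle ctrl.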
# [5] = NCI Yeast Anticancer Drug Screen. Data for the mec2-1 strain (AID 157); conditions: S. cerevisiae mec2-1 strain, hits give high values
# Method in brief: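 Strain: mec2-1 (DNA repair/cell cycle alteration). Compound exposure, then growth measured; inhibition expressed relative to vehicle.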
# [6] = NCI Yeast Anticancer Drug Screen. Data for the rad14 strain (AID 159);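 note: 0% = growth of vehicle-treated control cultures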; conditions: S. cerevisiae rad14 strain growth inhibition, hits give high values
# Method in brief: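 Test compounds were applied to a repair-deficient yeast strain. Its growth was then compared with that of cultures given vehicle alone, and inhibition was expressed relative to those controls.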
# [7] = NCI Yeast Anticancer Drug Screen. Data for the CLN2oe strain (AID 163);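 note: 0% = growth of vehicle-only control cultures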; conditions: S. cerevisiae CLN2oe strain, hits give high values
# Method in brief: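 Growth of a genetically modified yeast strain is measured after compound exposure and compared with cultures given vehicle alone.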
# [8] = NCI Yeast Anticancer Drug Screen. Data for the cln2 rad14 strain (AID 165);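 note: 0% = growth equal to vehicle treated cultures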; conditions: S. cerevisiae cln2 rad14 strain, hits give high values
# Method in brief: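 Compounds are applied to the cln2 rad14 yeast strain, and growth is then compared with that of vehicle-treated cultures to give inhibition.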
# [9] = NCI Yeast Anticancer Drug Screen. Data for the bub3 strain (AID 167); conditions: S. cerevisiae bub3 mutant strain, hits give high values
# Method in brief: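 Yeast carrying a defined mutation is treated with each compound, and growth is compared with that of vehicle-exposed cells to give inhibition.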
# [10] = NCI Yeast Anticancer Drug Screen. Data for the wt2 strain (AID 169);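 note: 0% = growth of vehicle-treated yeast cultures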; conditions: S. cerevisiae wt2 strain growth inhibition, hits give high values
# Method in brief: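 This strain belongs to a panel of yeast strains with defined genetic alterations in DNA damage repair or cell cycle control. Compounds are applied, and growth inhibition is measured against vehicle-treated cultures.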
# [11] = NCI Yeast Anticancer Drug Screen. Data for the mlh1 strain (AID 171);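 note: 0% = growth of vehicle-treated control cultures of the same strain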; conditions: S. cerevisiae mlh1 strain growth inhibition, hits give high values
# Method in brief: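 Growth of the mutant yeast strain after compound exposure, expressed as inhibition relative to vehicle-only controls.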
# [12] = NCI Yeast Anticancer Drug Screen. Data for the sgs1 strain (AID 173);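 note: 0% = growth of vehicle-only control cultures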; conditions: S. cerevisiae sgs1 mutant, hits give high values
# Method in brief: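 Growth of a yeast strain bearing a defined genetic alteration is measured after compound treatment. Inhibition is expressed relative to vehicle-only controls.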
# [13] = NCI Yeast Anticancer Drug Screen. Data for the mlh1 rad18 strain (AID 175); conditions: S. cerevisiae mlh1 rad18 strain growth inhibition, hits give high values
# Method in brief: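 Read-out is yeast growth inhibition, calculated against vehicle-only controls. The compound was applied to a strain engineered with DNA damage repair alterations.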
# [14] = NCI Yeast Anticancer Drug Screen. Data for the rad18 strain (AID 177); conditions: S. cerevisiae rad18 mutant growth inhibition, hits give high values
# Method in brief: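 Growth of the mutant yeast strain after compound exposure, normalised to vehicle-only cultures.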
# [15] = at 5.0 µM (retest, dose inferred, filed as 0.5)
# [16] = at 50.0 µM (retest, dose inferred, filed as 5.0)
smiles,measurement,setting,value
Nc1nc(Nc2ccccc2)nc(Nc2ccccc2)n1,growth inhibition,[1]; at 1.2 µM,-3%
same,growth inhibition,[1]; at 3.7 µM,-10%
same,growth inhibition,[1]; at 11.0 µM,-12%
same,growth inhibition,[1]; at 33.0 µM,-15%
same,growth inhibition,[1]; at 100.0 µM,81% (active)
same,growth inhibition,[2]; at 1.2 µM,1%
same,growth inhibition,[2]; at 3.7 µM,-6%
same,growth inhibition,[2]; at 11.0 µM,21%
same,growth inhibition,[2]; at 33.0 µM,28%
same,growth inhibition,[2]; at 100.0 µM,50%
same,growth inhibition,[3]; at 1.2 µM,-1%
same,growth inhibition,[3]; at 3.7 µM,-7%
same,growth inhibition,[3]; at 11.0 µM,-3%
same,growth inhibition,[3]; at 33.0 µM,2%
same,growth inhibition,[3]; at 100.0 µM,92% (active)
same,growth inhibition,[4]; at 1.2 µM,-6%
same,growth inhibition,[4]; at 3.7 µM,-10%
same,growth inhibition,[4]; [15],4%
same,growth inhibition,[4]; at 11.0 µM,-6%
same,growth inhibition,[4]; at 33.0 µM,11%
same,growth inhibition,[4]; [16],7%
same,growth inhibition,[4]; at 50.0 µM,93.5% (active)
same,growth inhibition,[4]; at 100.0 µM,93% (active)
same,growth inhibition,[5]; at 1.2 µM,-1%
same,growth inhibition,[5]; at 3.7 µM,1%
same,growth inhibition,[5]; [15],-2%
same,growth inhibition,[5]; at 11.0 µM,-1%
same,growth inhibition,[5]; at 33.0 µM,-2%
same,growth inhibition,[5]; [16],21%
same,growth inhibition,[5]; at 50.0 µM,85.8% (active)
same,growth inhibition,[5]; at 100.0 µM,81% (active)
same,growth inhibition,[6]; at 1.2 µM,5%
same,growth inhibition,[6]; at 3.7 µM,1%
same,growth inhibition,[6]; at 11.0 µM,1%
same,growth inhibition,[6]; at 33.0 µM,36%
same,growth inhibition,[6]; at 100.0 µM,95% (active)
same,growth inhibition,[7]; at 1.2 µM,-7%
same,growth inhibition,[7]; at 3.7 µM,-6%
same,growth inhibition,[7]; at 11.0 µM,-6%
same,growth inhibition,[7]; at 33.0 µM,-3%
same,growth inhibition,[7]; at 100.0 µM,87% (active)
same,growth inhibition,[8]; [15],-4%
same,growth inhibition,[8]; [16],8%
same,growth inhibition,[8]; at 50.0 µM,81.2% (active)
same,growth inhibition,[9]; at 1.2 µM,-4%
same,growth inhibition,[9]; at 3.7 µM,-3%
same,growth inhibition,[9]; [15],-5%
same,growth inhibition,[9]; at 11.0 µM,-8%
same,growth inhibition,[9]; at 33.0 µM,5%
same,growth inhibition,[9]; [16],32%
same,growth inhibition,[9]; at 50.0 µM,91.5% (active)
same,growth inhibition,[9]; at 100.0 µM,95% (active)
same,growth inhibition,[10]; at 1.2 µM,-15%
same,growth inhibition,[10]; at 3.7 µM,-8%
same,growth inhibition,[10]; at 11.0 µM,-7%
same,growth inhibition,[10]; at 33.0 µM,66%
same,growth inhibition,[10]; at 100.0 µM,96% (active)
same,growth inhibition,[11]; at 1.2 µM,-6%
same,growth inhibition,[11]; at 3.7 µM,-2%
same,growth inhibition,[11]; at 11.0 µM,-3%
same,growth inhibition,[11]; at 33.0 µM,35%
same,growth inhibition,[11]; at 100.0 µM,97% (active)
same,growth inhibition,[12]; at 1.2 µM,-10%
same,growth inhibition,[12]; at 3.7 µM,-3%
same,growth inhibition,[12]; at 11.0 µM,6%
same,growth inhibition,[12]; at 33.0 µM,57%
same,growth inhibition,[12]; at 100.0 µM,97% (active)
same,growth inhibition,[13]; [15],0%
same,growth inhibition,[13]; [16],58%
same,growth inhibition,[13]; at 50.0 µM,96.5% (active)
same,growth inhibition,[14]; at 1.2 µM,-1%
same,growth inhibition,[14]; at 3.7 µM,5%
same,growth inhibition,[14]; at 11.0 µM,2%
same,growth inhibition,[14]; at 33.0 µM,31%
same,growth inhibition,[14]; at 100.0 µM,96% (active)
CCC(C)/C(C)=N/NC(N)=O (configuration not stated),growth inhibition,[1]; at 1.2 µM,0%
same,growth inhibition,[1]; at 3.7 µM,2%
same,growth inhibition,[1]; at 11.0 µM,3%
same,growth inhibition,[1]; at 33.0 µM,3%
same,growth inhibition,[1]; at 100.0 µM,1%
same,growth inhibition,[2]; at 1.2 µM,-5%
same,growth inhibition,[2]; at 3.7 µM,-1%
same,growth inhibition,[2]; at 11.0 µM,-3%
same,growth inhibition,[2]; at 33.0 µM,-9%
same,growth inhibition,[2]; at 100.0 µM,-14%
same,growth inhibition,[3]; at 1.2 µM,0%
same,growth inhibition,[3]; at 3.7 µM,-2%
same,growth inhibition,[3]; at 11.0 µM,1%
same,growth inhibition,[3]; at 33.0 µM,14%
same,growth inhibition,[3]; at 100.0 µM,1%
same,growth inhibition,[4]; at 1.2 µM,2%
same,growth inhibition,[4]; at 3.7 µM,0%
same,growth inhibition,[4]; [15],-7%
same,growth inhibition,[4]; at 11.0 µM,0%
same,growth inhibition,[4]; at 33.0 µM,0%
same,growth inhibition,[4]; [16],30%
same,growth inhibition,[4]; at 50.0 µM,58.2%
same,growth inhibition,[4]; at 100.0 µM,0%
same,growth inhibition,[5]; at 1.2 µM,-1%
same,growth inhibition,[5]; at 3.7 µM,2%
same,growth inhibition,[5]; [15],-3%
same,growth inhibition,[5]; at 11.0 µM,-1%
same,growth inhibition,[5]; at 33.0 µM,-3%
same,growth inhibition,[5]; [16],-2%
same,growth inhibition,[5]; at 50.0 µM,18.1%
same,growth inhibition,[5]; at 100.0 µM,1%
same,growth inhibition,[6]; at 1.2 µM,-2%
same,growth inhibition,[6]; at 3.7 µM,0%
same,growth inhibition,[6]; at 11.0 µM,1%
same,growth inhibition,[6]; at 33.0 µM,0%
same,growth inhibition,[6]; at 100.0 µM,0%
same,growth inhibition,[7]; at 1.2 µM,-7%
same,growth inhibition,[7]; at 3.7 µM,0%
same,growth inhibition,[7]; at 11.0 µM,0%
same,growth inhibition,[7]; at 33.0 µM,-6%
same,growth inhibition,[7]; at 100.0 µM,-5%
same,growth inhibition,[8]; [15],5%
same,growth inhibition,[8]; [16],12%
same,growth inhibition,[8]; at 50.0 µM,22.5%
same,growth inhibition,[9]; at 1.2 µM,-2%
same,growth inhibition,[9]; at 3.7 µM,-2%
same,growth inhibition,[9]; [15],8%
same,growth inhibition,[9]; at 11.0 µM,0%
same,growth inhibition,[9]; at 33.0 µM,-3%
same,growth inhibition,[9]; [16],43%
same,growth inhibition,[9]; at 50.0 µM,25%
same,growth inhibition,[9]; at 100.0 µM,-10%
same,growth inhibition,[10]; at 1.2 µM,1%
same,growth inhibition,[10]; at 3.7 µM,2%
same,growth inhibition,[10]; at 11.0 µM,3%
same,growth inhibition,[10]; at 33.0 µM,4%
same,growth inhibition,[10]; at 100.0 µM,2%
same,growth inhibition,[11]; at 1.2 µM,1%
same,growth inhibition,[11]; at 3.7 µM,1%
same,growth inhibition,[11]; at 11.0 µM,2%
same,growth inhibition,[11]; at 33.0 µM,1%
same,growth inhibition,[11]; at 100.0 µM,0%
same,growth inhibition,[12]; at 1.2 µM,0%
same,growth inhibition,[12]; at 3.7 µM,4%
same,growth inhibition,[12]; at 11.0 µM,3%
same,growth inhibition,[12]; at 33.0 µM,3%
same,growth inhibition,[12]; at 100.0 µM,2%
same,growth inhibition,[14]; at 1.2 µM,1%
same,growth inhibition,[14]; at 3.7 µM,0%
same,growth inhibition,[14]; at 11.0 µM,-7%
same,growth inhibition,[14]; at 33.0 µM,3%
same,growth inhibition,[14]; at 100.0 µM,5%
